# Assay outcomes deposited in PubChem BioAssay by National Center for Advancing Translational Sciences (NCATS).
# RORgamma inh: ROR gamma (mouse) transcription inhibition. Drosophila S2 Gal4-RORgamma UAS-luciferase reporter, 20 h. AID 2551. 5.4% of 310,000 active. P51450. Potency, µM (titrated, usually from 53.6 µM), for the others: at the top dose activity change, negative = inhibition, actives largely listed as inhibitors; further: potency means the concentration at half of the fitted maximal effect; nearly all actives have a fitted effect of over 60% in size
# Target sequence (P51450 whole entry, looked up, the tested form may be a part): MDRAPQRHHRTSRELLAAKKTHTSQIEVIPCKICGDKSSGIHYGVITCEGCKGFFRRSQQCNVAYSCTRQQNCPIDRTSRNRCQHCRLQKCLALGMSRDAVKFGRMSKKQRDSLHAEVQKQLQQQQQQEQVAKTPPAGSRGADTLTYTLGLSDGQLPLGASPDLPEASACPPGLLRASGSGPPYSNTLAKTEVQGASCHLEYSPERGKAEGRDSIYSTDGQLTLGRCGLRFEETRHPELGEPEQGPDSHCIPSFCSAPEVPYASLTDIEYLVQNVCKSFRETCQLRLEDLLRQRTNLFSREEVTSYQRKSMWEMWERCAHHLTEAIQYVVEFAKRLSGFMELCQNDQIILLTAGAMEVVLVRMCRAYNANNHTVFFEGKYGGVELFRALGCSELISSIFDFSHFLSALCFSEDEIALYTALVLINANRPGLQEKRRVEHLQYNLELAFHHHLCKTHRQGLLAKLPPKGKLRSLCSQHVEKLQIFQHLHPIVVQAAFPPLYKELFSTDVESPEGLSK
#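 Luminescence from a UAS-regulated Photinus luciferase reporter in stably transfected Drosophila Schneider cells is measured; decreased signal marks ROR gamma inhibition. Fusion expression is induced by 700 uM copper sulfate for 20 hr.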
# IL-1B inflam inh: inhibitors of inflammasome signaling (IL-1 beta secretion). THP-1 LPS/ATP IL-1B secretion, AlphaLISA, 16 h; hits give low values. activity change, % at 57.5 µM. 4.7% of 360,000 active; in the data active means activity change below about -50%; inconclusive means mostly about -30% to -49%
#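 THP-1 cells pretreated 1 hr with compounds (up to 57.5 uM final), then stimulated with LPS (250 ng/mL final) plus ATP (1.25 mM final); secreted IL-1B measured by AlphaLISA after 16 hr, decreased signal indicating inhibition.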
# ELG1 repair inh: blocks ELG1-dependent DNA repair in HEK293T cells; HEK293T ELG1-luciferase reporter, luminescence, 16 h; DNA damage induced by 5-fluorouridine; Potency, µM (highest dose often 46.1 µM), for the others: top-dose activity change, negative = inhibition, actives largely listed as inhibitors; 2.3% of 330,000 active; AID 504467; further: potency means the concentration at half of the fitted maximal effect; nearly all actives have a fitted effect of over 55% in size
#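 Reporter activity after DNA damage by 5-fluorouridine is monitored. Compound-treated cells incubate 16 hr at 37 °C, then ONE-Glo is added for 30 min before luminescence reading.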
# VP16 counter: Gal4-VP16 reporter inhibition counter-screen; 3.5% of 310,000 active; Drosophila S2 Gal4-VP16 UAS-luciferase, luminescence, 20 h; Potency, µM (top dose mostly 53.6 µM), for inactives: at the highest dose activity, negative = inhibition, usual class: inhibitors; AID 2546;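 further: Gal4-VP16 expression switched on by copper sulfate through the metallothionein promoter; potency means the concentration at half of the fitted maximal effect; nearly all actives have a fitted effect of over 50% in size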
# DT40 TDP1 CPT: DT40-hTDP1 cell growth loss with CPT | chicken DT40 Tdp1-/-;hTDP1 cells + 20 nM CPT, ATP luminescence, 48 h | Potency, µM (doses to about 46.2 µM), inactives show at the top dose activity change, negative = growth inhibition, most hits filed as inhibitors | 12% of 420,000 active; further: potency means the concentration at half of the fitted maximal effect; nearly all actives have a fitted effect of over 55% in size
#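 Chicken DT40 Tdp1-/- cells complemented with human TDP1, 400 cells/well, exposed to compounds plus 20 nM camptothecin for at least 48 h at 37 C; viability read as ATP content by CellTiter-Glo luminescence.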
# TDP1 cell noCPT: qHTS for Inhibitors of human tyrosyl-DNA phosphodiesterase 1 (TDP1): qHTS in cells in absence of CPT | DT40 Tdp1-/- hTDP1 cells, no CPT, ATP luminescence, 48 h | Potency, µM (doses to about 46.2 µM), inactives show at the highest dose activity change, negative = growth inhibition, actives largely listed as inhibitors | 15% of 420,000 active | AID 686978, 2013; further: potency means the concentration at half of the fitted maximal effect; nearly all actives have a fitted effect of over 55% in size
#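 No-CPT arm: Tdp1-/-;hTDP1 DT40 cells (400/well) plus compounds, incubated ≥48 hr at 37 °C. Readout CellTiter-Glo luminescence.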
# An asterisk follows results filed as active; ? = inconclusive; nt = not tested or not shown; [ ] = dose if it differs, or a comment. An excerpt weighted towards active compounds, which were near 21% of everything screened. Unless noted, the call rests on the fitted dose curve; in most records, active means well fitted curve in the direction sought with a large enough effect; inconclusive means small, poorly fitted or top-dose-only effect, or another doubt; inactive means no such curve, though single readings can be large; an effect the other way counts as inactive or inconclusive. On the % scale 0 is the no-effect control and ±100 the full control effect.
SMILES,RORgamma inh,IL-1B inflam inh,ELG1 repair inh,VP16 counter,DT40 TDP1 CPT,TDP1 cell noCPT
Cc1nc2c(OCc3cccc(Cl)c3)cccn2c1N(C)Cc1cccs1,nt,-19.6,nt,nt,20.6µM*,16.4µM*
CC(C)=CCC[C@@](C)(O)[C@H]1CC=C(C)CC1,nt,nt,nt,nt,-8.2%,-2.6%
COc1cc(CC2C(=O)OCC2C(=O)c2ccc3c(c2)OCO3)cc(OC)c1OC (stereo unspecified),nt,26.8,nt,nt,0.6%,5.9%
O=C(NC(=S)Nc1ccc(S(=O)(=O)N2CCCC2)cc1)C1CCC1,11.2µM*,14.0,-23.1%,-2.3%,?,16.4µM*
Cc1nc2c(C(=O)N3CCN(C)CC3)cnn2c(C)c1Cc1ccc(Cl)cc1,6.2%,-7.1,7.5%,2.4%,-19.1%,-8.9%
CCOC(=O)c1ccc(NC(=O)CCc2c(C)nc3c(c(C)nn3-c3ccccc3)c2C)cc1,nt,nt,nt,nt,16.4µM*,10.3µM*
CCn1c(=S)sc2c(=O)n(-c3ccccc3)c(SCC(=O)NCc3ccco3)nc21,?,-12.8,-7.3%,-1.8%,17.8µM*,?
Cc1cc(C)nc(NC(=O)c2ccc(Cl)c([N+](=O)[O-])c2)n1,18.3%,nt,-9.9%,9.2%,11.0%,?
O=C1c2ccccc2C(=O)C1c1ccc2ccccc2n1,?,-2.6,?,3.98µM*,6.31µM*,25.9µM*
CCOC(=O)c1c(NC(=O)COC(=O)c2cccnc2OCC)sc(C(=O)N(CC)CC)c1C,nt,-60.1*,7.3µM*,nt,?,18.4µM*
Cc1cc(C(=O)OC(C(=O)Nc2cccc(C(F)(F)F)c2)c2ccccc2)c(C)o1 (stereo unspecified),28.7%,0.3,-5.2%,?,?,20.6µM*
O=C(CSc1ccc(Cl)cc1)Nc1cccc(-c2nc3ncccc3o2)c1,9.5%,?,?,0.5%,?,18.4µM*
Cc1cc(O)c(-c2cc(O)c(C)cc2O)cc1O,7.08µM*,-99.1*,-6.7%,?,5.17µM*,3.26µM*
Cn1c(NCc2ccccc2F)nc2ccccc21,nt,nt,nt,nt,-25.3%,?
O=C(O)Cn1cc(/C=C/[N+](=O)[O-])c2ccccc21,-1.7%,-11.4,8.0%,16.0%,-0.6%,-9.3%
COc1ccccc1CNc1nc(Oc2cccc(F)c2)c2sccc2n1,nt,-21.5,nt,nt,?,?
CS(=O)(=O)c1nc(-c2cccs2)cc(C(F)(F)F)n1,2µM*,nt,?,4.47µM*,nt,nt
CCOc1cc(/C=C/C(=O)c2ccc(O)cc2)ccc1OCC(=O)N(C)C,15.9%,-103.1*,?,-1.6%,?,?
NCC1O[C@H](O[C@@H]2C(O)[C@H](O[C@H]3OC(CO)C(O)C(N)C3O)[C@@H](N)C[C@H]2N)[C@@H](N)CC1O (stereo partly specified),-6.7%,nt,nt,-10.7%,-10.9%,-7.2%
O=C(COc1ccc(Br)cc1)c1ccc2c(c1)CCCC2,26.8%,-27.4,16.2%,3.2%,?,23.1µM*
CN(Cc1ccc(Cl)c(Cl)c1)C(=O)c1cccc(S(=O)(=O)N2CCN(Cc3ccccc3)CC2)c1,nt,?,-19.3%,nt,20.6µM*,20.6µM*
COc1ccc2c(c1)c(=O)c(C(=O)c1ccccc1)cn2CC(=O)Nc1ccc2c(c1)OCO2,nt,nt,nt,nt,?,-3.9%
Cc1cc2c(cc1C)-n1nnnc1C(N(C)Cc1ccccc1)C(=O)N2 (stereo unspecified),nt,8.4,nt,nt,20.6µM*,14.6µM*
CCc1ccc2oc(-c3cccc(NC(=O)COc4ccccc4Cl)c3)nc2c1,nt,nt,nt,nt,-6.4%,-23.6%
COc1cccc(OC)c1OCCCOc1c(OC)cccc1OC,-9.9%,9.8,0.6%,-3.6%,-12.9%,?
SMILES,RORgamma inh,IL-1B inflam inh,ELG1 repair inh,VP16 counter,DT40 TDP1 CPT,TDP1 cell noCPT
C[C@@H](c1ccccc1)N1C[C@@H](COCc2ccccc2)Oc2cc(N3CC[C@H](O)C3)ccc2S1(=O)=O,nt,17.4,nt,nt,?,18.4µM*
CCc1ccc(C2=C(C)C(N3CCC(C(=O)NCCc4ccco4)CC3)=NS2(=O)=O)cc1,nt,nt,nt,nt,?,18.4µM*
CCOc1ccc(CCNC(=O)COC(=O)c2ccc(OC(C)C)cc2)cc1OCC,nt,-12.0,-0.9%,nt,-28.2%,?
CCc1nn(CC(=O)NCCN(CC(C)C)CC(C)C)c(=O)c2cc3sc(C)cc3n12,nt,nt,nt,nt,14.6µM*,20.6µM*
CCc1cccc(C)c1NS(=O)(=O)c1cc2[nH]c(=O)c(=O)[nH]c2cc1C,nt,nt,nt,nt,4.5%,-21.4%
O=C(COC(=O)CN1C(=O)NC2(CCCCC2)C1=O)Nc1cc(F)ccc1F,nt,-0.3,4.1%,nt,?,-3.7%
Cc1nn(CC(=O)Nc2ccc3c(c2)nc2n3CCN(C3CCCCC3)C2)c(=O)c2ccccc12,-0.6%,21.9,-2.0%,-0.7%,?,?
CCOC(=O)/C=C/C(=O)Nc1cc(S(=O)(=O)Nc2ccc(OC)cc2)ccc1N1CCOCC1,nt,-107.0*,?,nt,5.8µM*,5.17µM*
O=C(c1ccc(F)cc1F)N1CCCC(c2nc(-c3ccc(F)cc3)no2)C1 (stereo unspecified),?,-21.3,?,-2.3%,?,18.4µM*
CCC(C)Sc1ccc([C@@H]2[C@@H]3C(=O)N(C)C(=O)[C@@H]3[C@]3(C(=O)OC)CCCCN23)cc1OC (stereo partly specified),nt,-0.2,-3.4%,nt,?,18.4µM*
O=C(Cc1ccc(Cl)cc1)NCC(=O)N1CCC2(CC1)NCCc1[nH]cnc12,nt,0.0,nt,nt,-0.4%,-2.3%
C(#Cc1c(-c2ccsc2)sc2ccccc12)c1ccsc1,nt,22.9,?,nt,?,-8.9%
CCOC(=O)N1CCN(Cc2cn[nH]c2-c2cccc3ccccc23)CC1,3.1%,-14.9,-1.3%,-3.4%,-27.1%,?
CCc1ccc(-c2nc(CN3CCC(C(=O)NCCc4ccc(OC)c(OC)c4)CC3)c(C)o2)cc1,-0.3%,-54.2*,-29.0%,-10.7%,16.4µM*,?
COc1ccc(Br)cc1S(=O)(=O)N1CCCC1,9.8%,-3.6,-4.1%,12.1%,9.2µM*,8.2µM*
Cc1ccccc1C(=O)NC(=S)NCCC1=CCCCC1,3.98µM*,63.3,3.3%,15.8µM*,-21.8%,?
COc1nc(Nc2ccc(O)cc2)nc(OC(C(F)(F)F)C(F)(F)F)n1,11.4%,?,-0.4%,5.9%,?,-23.6%
O=C(NCC(F)(F)F)C1C(=O)Nc2ccccc2C(=O)N1C1CCCC1 (stereo unspecified),nt,21.4,nt,nt,6.4%,-6.4%
